Among all 190,000 compounds or so, about 930 (0.49%) were called active.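 The calls were made as follows: active = z-score of insulin promoter reporter brightness in nuclei below -3 at 5 µM, with at least 500 cells counted; inconclusive = wells with under 500 cells, flagged as toxic or sparse; inactive = the rest.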 The list shows a part of the results. Results with a measured potency or affinity are listed apart.

A short description of the test: insulin promoter down-regulators in MIN6 cells, imaging, high-content screening, mouse beta cells (AID 1628). Particulars: MIN6 insulin promoter GFP reporter, at 5 µM, hits give low values.
Turning to `O=C(c1csc2ccccc12)N1CCCCCC1`, the z-score was -4.36 (active).

With `O=C(NCc1cccnc1)c1ccc(CN2CCc3ccccc3C2)cc1`, the z-score was 0.66 (inactive).

In the case of `COc1ccc(OCC(=O)Nc2ccccc2C(=O)N2CCOCC2)cc1`, the z-score was 1.77 (inactive).

With `CC(C)(C)NC(=O)c1nn(Cc2ccccc2)c(=O)c2ccccc12`, the z-score is 1.76 (inactive).

For the molecule `Cc1cccc(NC(=S)NNC(=O)c2csc(C(C)C)c2)c1`, the z-score is 1.31 (inactive).

As for `COc1ccc(C2=Nn3c(nnc3-c3ccccc3OC)SC2)cc1OC`, the z-score is -3.31 (active).

As for `Nc1c(C(=O)c2cccs2)sc2nsc(SCCN3CCCCC3)c12`, the z-score is 8.75 (inactive).

Take `O=c1cc2oc3cc(O)c(O)cc3c(-c3ccccc3O)c-2cc1O`: the z-score was 15.3 (inactive).

As for `CN1CCN(C(=O)/C(=C\c2cccs2)NC(=O)c2ccco2)CC1`, the z-score is -6.33 (active).

Turning to `COc1ccc(-c2nnn(CC(=O)N(CCO)C(C(=O)NC3CCCC3)c3ccc(F)cc3)n2)cc1` (centres undefined), the z-score was 3.28 (inactive).

Take `Cc1cc(Cl)n2nc(C)c(-c3ccc(Cl)cc3)c2n1`: the z-score is -5.26 (active).

`COc1ccc2nc(N/C(N)=N/C(=S)Nc3ccccc3)nc(C)c2c1`: the z-score was 2.22 (inactive).

For the molecule `CCNc1nc(N2CCCC2)nc(N2CCCC2)n1`, the z-score is -3.04 (active).

Turning to `CCCN1C=CC(=C/C=C(\C#N)C(=O)OCC)C=C1`, the z-score was 3.98 (inactive).

Turning to `C=CCn1c(SCC(=O)Nc2cc3oc4ccccc4c3cc2OC)nnc1-c1cnccn1`, the z-score is -3.06 (active).

With `CCn1c(SCC(=O)Nc2cc(OC)c(OC)c(OC)c2)nnc1-c1cccs1`, the z-score was -4.1 (active).

Take `CCN(CC)c1ccc2cc(/C(N)=N/NC(=O)c3cccs3)c(=O)oc2c1`: the z-score is 7.11 (inactive).

For `Cc1noc(/C=C/c2ccc(-c3ccccc3Cl)o2)c1[N+](=O)[O-]`, the z-score was 8.03 (inactive).

Turning to `O=C1Nc2ccc(Br)cc2C12NNc1ccccc1O2` (centres undefined), the z-score is 14.4 (inactive).

For the molecule `COCCNC(=S)N/N=C/c1ccc(-c2ccc([N+](=O)[O-])cc2)o1`, the z-score was 5.22 (inactive).

`CN(C)c1ncc(S(=O)(=O)c2ccc(Cl)cc2)c(-c2ccccc2)n1`: the z-score was -3.06 (active).

With `Cc1ccc(SCCC(=O)N/N=C/c2ccncc2)cc1`, the z-score was 1.59 (inactive).

Turning to `Cc1n[nH]c(C)c1N1C(=O)c2cccc3c(N4CCCCCC4)ccc(c23)C1=O`, the z-score was 8.27 (inactive).

As to `Cc1cc(/C=C2\SC(=S)NC2=O)c(C)n1C1CC1`, the z-score is 3.04 (inactive).

For the molecule `Cc1ccc(C(=O)COC(=O)CNC(=O)c2ccc(N3C(=O)c4ccccc4C3=O)cc2)cc1C`, the z-score is -3.38 (active).

For the molecule `Cc1cccc(N2CCN(C(c3ccccc3)c3nnnn3CC3CCCO3)CC2)c1C` (centres undefined), the z-score is -3.05 (active).

As for `O=C(Nc1ccc(Cl)cc1)/C(=C/c1ccc([N+](=O)[O-])cc1)c1nc2ccccc2s1`, the z-score was -4.86 (active).

With `Cn1cnc2c(NCc3ccco3)ncnc21`, the z-score is -0.11 (inactive).

On to `COC(=O)c1c(NC(=O)CC2Nc3cc(C)c(C)cc3NC2=O)sc(C)c1C` (centres undefined), for which the z-score was 6.44 (inactive).
